Bioassay records deposited in PubChem by several laboratories.
Rows were chosen to be rich in hits. Some 3.2% of all compounds tested hit in one or more screens of this group.
bovine MsrA act – activators of bovine methionine sulfoxide reductase A | purified bovine MsrA, absorbance read-out | activation, % at 10.6 µM | hit rate 0.3% among 360,000; in the data active = activation above about 7.5%;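 also: 0% = vehicle and 100% = reference activator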
NadD block – blocks S. aureus nicotinate mononucleotide adenylyltransferase. purified NadD enzyme, colorimetric absorbance read-out. inhibition, % at 20 µM. hit rate 0.78% among 360,000; in the data active = inhibition above about 26%
DSG3 Ab inh – blocks pemphigus antibody binding to human desmoglein-3 | AID 588358 | P32926 | hit rate 0.48% among 310,000 | DSG3-coupled beads, scFv-anti-DSG3-GFP binding, flow cytometry; stronger effect = lower value | binding (percent of control), % at 10 µM;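 active = binding more than 3 SD below its plate's average and above zero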
Target sequence (P32926 whole entry, looked up): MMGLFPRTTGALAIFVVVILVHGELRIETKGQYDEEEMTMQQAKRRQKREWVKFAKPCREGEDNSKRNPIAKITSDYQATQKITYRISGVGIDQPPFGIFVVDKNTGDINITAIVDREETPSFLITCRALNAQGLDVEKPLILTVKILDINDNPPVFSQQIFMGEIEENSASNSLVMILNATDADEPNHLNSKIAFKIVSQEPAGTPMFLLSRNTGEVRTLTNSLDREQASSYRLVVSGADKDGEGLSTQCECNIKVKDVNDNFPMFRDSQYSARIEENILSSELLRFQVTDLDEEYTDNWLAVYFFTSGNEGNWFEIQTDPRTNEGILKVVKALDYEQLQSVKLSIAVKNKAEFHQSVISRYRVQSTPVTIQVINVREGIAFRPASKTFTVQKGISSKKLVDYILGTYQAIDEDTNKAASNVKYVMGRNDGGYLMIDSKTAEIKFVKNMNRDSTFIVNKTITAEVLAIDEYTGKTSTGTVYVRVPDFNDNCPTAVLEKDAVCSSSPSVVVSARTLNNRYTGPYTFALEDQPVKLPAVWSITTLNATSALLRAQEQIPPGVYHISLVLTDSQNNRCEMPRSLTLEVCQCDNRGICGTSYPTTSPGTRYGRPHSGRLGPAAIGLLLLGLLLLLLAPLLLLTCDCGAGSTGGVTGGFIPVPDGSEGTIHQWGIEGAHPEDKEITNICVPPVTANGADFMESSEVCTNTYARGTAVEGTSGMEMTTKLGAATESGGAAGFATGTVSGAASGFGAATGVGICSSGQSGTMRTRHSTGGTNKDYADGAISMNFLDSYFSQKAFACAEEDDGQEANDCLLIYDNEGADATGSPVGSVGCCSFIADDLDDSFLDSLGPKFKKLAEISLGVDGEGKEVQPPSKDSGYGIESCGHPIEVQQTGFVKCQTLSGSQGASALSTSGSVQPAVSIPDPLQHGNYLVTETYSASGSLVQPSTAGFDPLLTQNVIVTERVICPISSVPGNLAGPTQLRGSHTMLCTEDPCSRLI
DAGLB inhibitor – blocks human DAGLB lipase activity | HEK293T DAGLB membrane lysate, EnzChek fluorogenic substrate | inhibition, % at 5.17 µM | hit rate 0.059% among 340,000; in the data active = inhibition above about 34%;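 also: 0% = enzyme with vehicle and 100% = wells lacking enzyme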
MsrA inhibitor – bovine MsrA inhibition; purified bovine MsrA, absorbance read-out; AID 651718; inhibition, % at 15.5 µM; hit rate 0.75% among 360,000; in the data active = inhibition above about 4.5%;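 also: 0% = vehicle wells with enzyme and 100% = reference inhibitor wells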
rCAG RNA binder – r(CAG) repeat RNA binding | AID 651821 | TO-PRO-1 dye displacement fluorescence | hit rate 1.3% among 370,000 | inhibition, % at 3 µM;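 active = inhibition above the plate cutoff, the mean of all test compounds on that plate plus 3 SD, cut at about 35% in these data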;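 also: 0% = DMSO alone and 100% = 100 µM mitoxantrone as full dye displacement; higher means more dye released from RNA so lower well fluorescence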
rCAG binder conf – r(CAG) RNA repeat binding, confirmation | shares compounds with rCAG RNA binder | TO-PRO-1 dye displacement fluorescence | inhibition, % at 3 µM | hit rate 70% among 4,300 | AID 652065;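 active = inhibition above a per-plate cutoff, the mean inhibition of sample wells plus 3 SD, cut at about 35% in these data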;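 also: loss of TO-PRO-1 fluorescence as compound displaces dye from 1x1 AA loop RNA; 0% = DMSO only wells and 100% = 100 µM mitoxantrone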
dCAG dye counter – counter-screen for rCAG RNA binders: DNA CAG dye complex inhibitors; shares compounds with rCAG RNA binder; d(CAG) DNA oligo TO-PRO-1 dye displacement, fluorescence; inhibition, % at 3 µM; hit rate 94% among 4,300; AID 652068;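 active = inhibition above its plate's cutoff, the mean test-well inhibition plus 3 SD, cut at about 4.8% in these data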;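 also: 0% = DNA dye mix with DMSO and 100% = 100 µM mitoxantrone; hits displace the dye from DNA and so lower well fluorescence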
dCAG dye DR – counter-screen for rCAG binders: inhibitors of DNA CAG TO-PRO-1 complex; shares compounds with rCAG RNA binder; DNA CAG/GTC duplex TO-PRO-1 dye displacement fluorescence; IC50, µM; hit rate 20% among 250; AID 686960; in the data active = IC50 below about 10 µM
The depositor's hits bear a star; i = inactive; nt = not tested or not shown.

SMILES	bovine MsrA act	NadD block	DSG3 Ab inh	DAGLB inhibitor	MsrA inhibitor	rCAG RNA binder	rCAG binder conf	dCAG dye counter	others
COc1ccc(-n2c(SC/C=C/c3ccccc3)nnc2-c2cccs2)cc1	nt	nt	nt	nt	nt	5	nt	nt
Cn1cc(C=O)c(-c2ccc3c(c2)OCCCO3)n1	-5	4	109	0	0	3	nt	nt
Cc1cc(C(C)(C)C)cc(C)c1S(=O)(=O)N1CCN(C(=O)c2cc([N+](=O)[O-])c[nH]c2=O)CC1	-2	22	98	10	0	35*	54*	18*
COc1cc(/C=C2/C(=O)NN(c3ccc(Cl)cc3)C2=O)cc(Br)c1O	-5	-3	111	22	1	46*	25	8.9*
COC(=O)[C@H](Cc1ccccc1)N(Cc1cn(Cc2ccccc2)nn1)S(=O)(=O)c1ccccc1Br	nt	nt	nt	nt	nt	7	nt	nt
COc1ccc(C2c3ccccc3NC3C2C(=O)N(Cc2ccc(OC)cc2OC)[C@H]3Cc2ccccc2)cc1 (stereo partly specified)	nt	nt	nt	nt	nt	13	nt	nt
CCN(CC)c1ccc(NC(=O)CSc2nnc(-c3ccc(Cl)cc3)n2Cc2ccco2)cc1	nt	nt	nt	nt	nt	6	nt	nt
CCCc1cc(=O)[nH]c(SCC(=O)Nc2nc(-c3ccccc3)cs2)n1	-4	6	98	4	2	45*	56*	19*
Cc1ccc(Oc2ccc(NS(=O)(=O)c3cccc(C(=O)O)c3)cc2)cc1	-9	-1	128	8	0	38*	38*	10*
CCN(CC)c1ccc(C=Nn2c(C)nnc2C)cc1	nt	nt	nt	nt	nt	3	nt	nt
COc1ccc(-c2csc(NS(=O)(=O)c3ccc([N+](=O)[O-])cc3)n2)cc1	-1	8	101	21	1	70*	57*	23*
CCC(C)NC(=O)CN1C(=O)C2CCCCN2C(=O)c2ccccc21 (stereo unspecified)	nt	nt	nt	nt	nt	1	nt	nt
CC1(C)C2CC[C@]3(C)C(CC=C4[C@@H]5C[C@@](C)(CO)[C@@H](O)C[C@]5(C(=O)O)CC[C@]43C)[C@@]2(C)CC[C@@H]1O (stereo partly specified)	-8	0	nt	nt	nt	nt	nt	nt
COc1ccc(-n2cc(COC(=O)NCCc3ccccc3)nn2)cc1	nt	nt	nt	nt	nt	1	nt	nt
COc1cccc2cc(C(=O)CS(=O)(=O)c3ccc(C)cc3)c(=O)oc12	-1	3	93	10	nt	nt	nt	nt
COc1ccc(S(=O)(=O)NC2CC(C)(C)NC(C)(C)C2)cc1	0	5	111	0	2	-1	nt	nt
O=C(O)COc1ccccc1-c1nc(-c2ccccc2)c(-c2ccccc2)[nH]1	-1	15	110	9	2	63*	51*	13*
CCc1nnc(NS(=O)(=O)c2ccc(NC(=O)OC)cc2)s1	-2	-3	111	0	0	1	nt	nt
COc1ccc(NC(=O)Nc2nnc(-c3ccncc3)s2)cc1	-9	9	106	3	1	42*	18	8.9*
CCOC(=O)N1CCN(c2nc(C(F)(F)F)nc3c(C)cc(C)cc23)CC1	-4	-1	103	-3	-1	-3	nt	nt
CSc1nc(=S)c2[nH]c(=S)[nH]c2[nH]1	3	13	83	2	4	65*	68*	30*	dCAG dye DR=9.3*
Cc1ccc(-c2csc(C3C(N)=NC(S)=C(C#N)C34CCCCC4)n2)cc1 (stereo unspecified)	1	27	88	11	0	23	nt	nt
O=c1c2ccccc2nc(N/N=C/c2c(O)ccc3ccccc23)n1O	-3	18	99	20	2	35*	71*	30*
COC(=O)c1ccccc1SC(CC(=O)c1ccccc1)c1ccc(F)cc1 (stereo unspecified)	-3	-3	108	-11	0	34	nt	nt
CC(=O)Nc1ccc(C(=O)/C=C/c2ccco2)cc1	-3	7	87	0	1	35*	25	13*
SMILES	bovine MsrA act	NadD block	DSG3 Ab inh	DAGLB inhibitor	MsrA inhibitor	rCAG RNA binder	rCAG binder conf	dCAG dye counter	others
COc1cc(NS(=O)(=O)c2ccc(NC(=O)COc3ccccc3C)cc2)nc(OC)n1	-2	6	105	5	-1	45*	32	13*
O=[N+]([O-])c1cc(C(F)(F)F)cc([N+](=O)[O-])c1NCCNC(=S)Nc1ccc(Cl)c(Cl)c1	0	2	113	0	0	36*	22	6.6*
Cc1ccc(S(=O)(=O)N2C(c3ccc(Cl)c(Cl)c3)CC=C(C(=O)O)C2c2ccc(Cl)cc2)cc1 (stereo unspecified)	nt	nt	nt	nt	1	82*	83*	52*
O=C1CCC(=O)c2ccc3c4c(ccc1c24)CC3	-3	1	116	2	1	49*	4	3
O=C(O)[C@@H]1CCCN1C(=O)c1ccccc1N1C(=O)[C@@H]2Cc3c([nH]c4ccccc34)C(c3cccc(Cl)c3)N2C1=O (stereo partly specified)	-2	13	162	1	1	35*	49*	13*
COCCn1c(-c2ccco2)csc1=Nc1cccnc1	-2	9	96	-1	nt	nt	nt	nt
Cc1cc(C(=O)NNC(=S)NCc2ccco2)n(C)n1	-7	-3	nt	-1	1	-1	nt	nt
C[C@@H]1CN([C@@H](C)CO)C(=O)c2cc(-c3ccccc3F)cnc2O[C@H]1CN(C)Cc1cccc(F)c1	0	-4	98	-7	0	0	nt	nt
Nc1ccc(S(=O)(=O)Nc2nccs2)cc1N=Nc1ccccc1[N+](=O)[O-]	-4	15	87	14	2	68*	81*	48*
CCc1nc(N)c(C#N)c(-c2ccc(F)cc2)c1C	3	0	106	-8	0	1	nt	nt
CCCC#Cc1ccc(CC[C@H]2O[C@H]3CC[C@@H](CO)O[C@H]3C[C@H]2NC(=O)CN2CCOCC2)cc1	nt	nt	nt	nt	nt	0	nt	nt
NC1=NC(=O)/C(=C\C=C\c2ccccc2)S1	4	-2	131	-3	3	4	nt	nt
CC(C)c1cc(C(=O)NNC(=S)NCc2ccco2)c(O)c(C(C)C)c1	0	3	101	0	0	65*	58*	24*
Cc1csc(N2CCCC2c2nc3cc(Cl)c(N4CCCCC4)cc3n2CCCO)n1 (stereo unspecified)	-7	3	101	1	-1	-5	nt	nt
Cc1cc(OCC(=O)N(C)C2CCCCC2)cc(C)c1Cl	-2	-6	101	-4	0	-6	nt	nt
Cc1ccc(C(=O)Nc2ccccc2C(=O)NC(Cc2c[nH]c3ccccc23)C(=O)O)cc1 (stereo unspecified)	-4	7	101	8	1	61*	63*	24*
